# Source: ChEMBL document CHEMBL3988442, “University of Dundee, Small-Polar-MMV Screening Library” (2021)
# For some of these results: Results with a measured potency or affinity are listed apart.
# Key:
# Parameters in all cases: scale not given: direction of the effect not stated beside the values
# [1] = target: Protein translocase subunit SecA (Escherichia coli (strain K12)) (UniProt P10408); assay: Assay to Identify E. coli SecA ATPase Inhibitors; format: functional; details: 30 µM
# [2] = target: T1, Ubiquitin-activating enzyme e1, putative (Leishmania donovani (strain BPK282A1)) (UniProt E9BSI1); assay: Leishmania donovani Ubiquitin Activating Enzyme (LdE1); format: functional; details: 30 µM
# T1 sequence (whole entry): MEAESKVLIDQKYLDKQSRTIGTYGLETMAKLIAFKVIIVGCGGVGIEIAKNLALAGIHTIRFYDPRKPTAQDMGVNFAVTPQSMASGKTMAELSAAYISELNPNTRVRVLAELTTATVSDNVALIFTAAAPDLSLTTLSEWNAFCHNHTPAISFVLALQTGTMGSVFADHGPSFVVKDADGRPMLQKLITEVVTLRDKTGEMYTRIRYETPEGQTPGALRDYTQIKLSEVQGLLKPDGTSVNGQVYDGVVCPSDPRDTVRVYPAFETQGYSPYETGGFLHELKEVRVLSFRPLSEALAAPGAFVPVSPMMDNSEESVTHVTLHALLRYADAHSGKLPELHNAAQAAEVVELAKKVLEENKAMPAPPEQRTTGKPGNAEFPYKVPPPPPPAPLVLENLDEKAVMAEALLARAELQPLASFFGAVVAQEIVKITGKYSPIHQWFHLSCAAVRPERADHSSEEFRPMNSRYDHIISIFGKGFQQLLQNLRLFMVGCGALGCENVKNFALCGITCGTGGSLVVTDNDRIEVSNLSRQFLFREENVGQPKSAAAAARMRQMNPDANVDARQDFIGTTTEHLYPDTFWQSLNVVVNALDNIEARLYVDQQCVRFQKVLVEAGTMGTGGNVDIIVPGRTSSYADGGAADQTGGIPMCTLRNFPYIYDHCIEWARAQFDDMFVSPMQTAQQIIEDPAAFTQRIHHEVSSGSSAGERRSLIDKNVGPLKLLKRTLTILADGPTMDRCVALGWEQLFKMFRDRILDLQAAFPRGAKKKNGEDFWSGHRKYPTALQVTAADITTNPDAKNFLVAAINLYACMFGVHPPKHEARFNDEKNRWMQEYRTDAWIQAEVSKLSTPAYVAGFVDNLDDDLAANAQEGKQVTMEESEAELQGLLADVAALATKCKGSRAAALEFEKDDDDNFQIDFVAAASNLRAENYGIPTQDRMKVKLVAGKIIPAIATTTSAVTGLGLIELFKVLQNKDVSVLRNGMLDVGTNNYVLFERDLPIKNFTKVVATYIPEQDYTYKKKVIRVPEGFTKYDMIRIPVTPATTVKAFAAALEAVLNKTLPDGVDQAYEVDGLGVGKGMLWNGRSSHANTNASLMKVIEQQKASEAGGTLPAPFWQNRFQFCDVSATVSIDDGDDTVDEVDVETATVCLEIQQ
# [3] = target: Sialic acid-binding Ig-like lectin 9 (Homo sapiens) (UniProt Q9Y336); assay: Hs-Siglec9 ALPHAscreen SOP 20170721; details: 10 µM
# [4] = tested on: Trypanosoma cruzi; assay: Trypanosoma cruzi phosphomannomutase and mannose-1-phosphate guanylyltransferase assay; format: functional; details: 10 µM
# [5] = target: T2, Arginase-2, mitochondrial (Homo sapiens) (UniProt P78540); assay: in vitro enzyme assay to detect the production of urea directly proportional to the activity of Arginase II; format: functional; details: 33.3 µM; note: in the data most compounds retested in dose-response had high values
# T2 sequence (whole entry): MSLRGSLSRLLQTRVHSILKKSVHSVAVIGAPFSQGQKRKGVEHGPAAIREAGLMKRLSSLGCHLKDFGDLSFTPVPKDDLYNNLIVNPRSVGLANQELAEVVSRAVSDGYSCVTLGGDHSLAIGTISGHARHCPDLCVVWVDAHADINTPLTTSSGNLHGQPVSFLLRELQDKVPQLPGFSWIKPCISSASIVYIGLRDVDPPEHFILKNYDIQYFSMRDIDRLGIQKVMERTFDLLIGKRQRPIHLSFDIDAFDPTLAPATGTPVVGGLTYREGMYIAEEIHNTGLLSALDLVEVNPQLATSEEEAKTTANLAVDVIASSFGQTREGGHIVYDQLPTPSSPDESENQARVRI
# [6] = target: T3, Proteasome subunit beta (Trypanosoma cruzi) (UniProt O96673); assay: Trypanosoma cruzi proteasome chymotrypsin-like activity (TcProtChymo) assay.; note: in the data most compounds retested in dose-response had high values; format: functional; details: 9.37 µM
# T3 sequence (whole entry): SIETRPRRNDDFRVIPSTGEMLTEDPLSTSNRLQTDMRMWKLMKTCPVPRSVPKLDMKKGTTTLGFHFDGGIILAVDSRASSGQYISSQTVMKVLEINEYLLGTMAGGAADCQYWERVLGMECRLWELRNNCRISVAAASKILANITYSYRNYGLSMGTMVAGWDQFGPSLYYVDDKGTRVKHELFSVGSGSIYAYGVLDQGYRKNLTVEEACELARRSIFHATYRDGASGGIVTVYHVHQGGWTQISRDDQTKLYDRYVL
# [7] = species: Homo sapiens; assay: To identify inhibition of the IFN signalling (Jak-Stat) pathway via expression of an eGFP reporter gene under the control of an IFN-stimulated response element (ISRE) containing MxA promoter.; format: functional; details: 30 µM
# [8] = target: T4, Tyrosyl-tRNA synthetase, putative (Trypanosoma cruzi (strain CL Brener)) (UniProt Q4DSP6); assay: Trypanosoma cruzi tyrosyl tRNA synthetase (TcYRS) _High Tyrosine SOP; format: functional; details: 30 µM; note: in the data most compounds retested in dose-response had high values
# T4 sequence (whole entry): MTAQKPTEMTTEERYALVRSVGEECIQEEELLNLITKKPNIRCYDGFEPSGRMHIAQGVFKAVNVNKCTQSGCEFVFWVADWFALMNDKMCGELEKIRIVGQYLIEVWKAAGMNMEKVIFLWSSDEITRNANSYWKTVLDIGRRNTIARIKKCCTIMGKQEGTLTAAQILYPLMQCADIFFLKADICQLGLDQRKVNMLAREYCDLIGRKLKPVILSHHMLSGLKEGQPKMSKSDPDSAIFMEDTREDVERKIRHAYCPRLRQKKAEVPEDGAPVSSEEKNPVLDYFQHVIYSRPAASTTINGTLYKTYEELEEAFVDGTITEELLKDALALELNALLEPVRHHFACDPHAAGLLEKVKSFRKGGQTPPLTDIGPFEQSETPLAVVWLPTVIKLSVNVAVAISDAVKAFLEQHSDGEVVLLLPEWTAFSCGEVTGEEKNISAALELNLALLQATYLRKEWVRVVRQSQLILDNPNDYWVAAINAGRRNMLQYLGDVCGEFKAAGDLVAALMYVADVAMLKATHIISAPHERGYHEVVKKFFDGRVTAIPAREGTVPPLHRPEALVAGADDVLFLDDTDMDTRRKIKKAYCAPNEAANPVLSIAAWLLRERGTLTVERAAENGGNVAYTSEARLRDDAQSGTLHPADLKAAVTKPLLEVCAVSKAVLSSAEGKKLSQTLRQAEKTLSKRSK
# [9] = target: T4, Tyrosyl-tRNA synthetase, putative (Trypanosoma cruzi (strain CL Brener)); assay: Trypanosoma cruzi tyrosyl tRNA synthetase (TcYRS) SOP; format: functional; details: 30 µM
# [10] = target: Chromo domain-containing protein 1 (Saccharomyces cerevisiae (strain ATCC 204508 / S288c) (Baker's yeast)) (UniProt P32657); assay: ScCHD-1 Enzyme Inhibition Assay; format: functional; details: 30 µM; note: in the data most compounds retested in dose-response had high values
# Sequence of Chromo domain-containing protein 1 (Saccharomyces cerevisiae (strain ATCC 204508 / S288c) (Baker's yeast)) (P32657 whole entry, the tested form may be a part): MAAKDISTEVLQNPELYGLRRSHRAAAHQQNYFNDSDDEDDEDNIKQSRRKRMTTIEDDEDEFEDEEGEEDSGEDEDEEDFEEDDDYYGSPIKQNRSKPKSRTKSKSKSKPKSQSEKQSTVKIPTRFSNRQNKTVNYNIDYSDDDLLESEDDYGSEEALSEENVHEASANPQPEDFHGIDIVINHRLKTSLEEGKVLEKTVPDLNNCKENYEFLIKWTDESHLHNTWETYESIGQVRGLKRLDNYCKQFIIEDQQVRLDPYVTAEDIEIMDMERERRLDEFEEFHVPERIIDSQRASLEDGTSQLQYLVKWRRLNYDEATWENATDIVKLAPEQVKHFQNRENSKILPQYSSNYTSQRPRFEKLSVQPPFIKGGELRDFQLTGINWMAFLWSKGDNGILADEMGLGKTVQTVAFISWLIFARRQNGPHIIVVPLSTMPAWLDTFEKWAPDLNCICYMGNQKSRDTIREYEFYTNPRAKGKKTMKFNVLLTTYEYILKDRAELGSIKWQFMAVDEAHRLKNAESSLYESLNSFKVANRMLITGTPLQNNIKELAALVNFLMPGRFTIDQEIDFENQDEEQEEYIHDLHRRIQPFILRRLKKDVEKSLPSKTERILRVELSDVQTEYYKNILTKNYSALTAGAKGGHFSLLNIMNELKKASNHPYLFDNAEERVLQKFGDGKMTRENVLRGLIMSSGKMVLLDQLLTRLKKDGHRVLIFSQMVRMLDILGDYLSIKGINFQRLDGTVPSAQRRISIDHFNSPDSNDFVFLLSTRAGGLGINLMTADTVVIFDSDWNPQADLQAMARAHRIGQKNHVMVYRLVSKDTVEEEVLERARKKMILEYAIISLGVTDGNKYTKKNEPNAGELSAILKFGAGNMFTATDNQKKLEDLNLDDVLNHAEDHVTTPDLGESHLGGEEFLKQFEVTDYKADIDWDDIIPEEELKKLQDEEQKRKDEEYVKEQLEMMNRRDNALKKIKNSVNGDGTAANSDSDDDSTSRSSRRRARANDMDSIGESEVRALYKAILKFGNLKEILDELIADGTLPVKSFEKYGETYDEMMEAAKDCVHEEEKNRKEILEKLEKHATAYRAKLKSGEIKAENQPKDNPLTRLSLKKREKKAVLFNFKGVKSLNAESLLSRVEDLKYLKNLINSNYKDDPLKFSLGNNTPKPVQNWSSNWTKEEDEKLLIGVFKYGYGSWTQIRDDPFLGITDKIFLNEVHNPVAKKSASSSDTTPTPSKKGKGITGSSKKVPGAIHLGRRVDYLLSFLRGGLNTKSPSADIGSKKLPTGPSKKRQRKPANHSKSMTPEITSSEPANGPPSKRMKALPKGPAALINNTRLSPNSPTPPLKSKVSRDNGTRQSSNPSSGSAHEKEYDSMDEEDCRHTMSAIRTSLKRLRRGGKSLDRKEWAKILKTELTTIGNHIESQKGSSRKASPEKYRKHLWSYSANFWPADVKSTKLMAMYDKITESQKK
# Sequence of Sialic acid-binding Ig-like lectin 9 (Homo sapiens) (Q9Y336 whole entry): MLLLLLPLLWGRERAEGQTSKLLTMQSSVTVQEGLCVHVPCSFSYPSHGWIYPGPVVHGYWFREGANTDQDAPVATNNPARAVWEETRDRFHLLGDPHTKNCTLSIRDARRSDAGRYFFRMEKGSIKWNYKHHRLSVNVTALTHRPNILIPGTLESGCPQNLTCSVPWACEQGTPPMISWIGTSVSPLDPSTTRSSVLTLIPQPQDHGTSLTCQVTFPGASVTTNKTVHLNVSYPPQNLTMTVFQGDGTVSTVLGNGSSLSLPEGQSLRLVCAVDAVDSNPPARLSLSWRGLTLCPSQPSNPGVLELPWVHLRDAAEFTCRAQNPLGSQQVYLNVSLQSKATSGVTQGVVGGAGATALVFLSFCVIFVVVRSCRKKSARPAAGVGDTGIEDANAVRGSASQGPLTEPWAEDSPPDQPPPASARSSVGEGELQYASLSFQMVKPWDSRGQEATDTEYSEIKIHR
# Sequence of Protein translocase subunit SecA (Escherichia coli (strain K12)) (P10408 whole entry): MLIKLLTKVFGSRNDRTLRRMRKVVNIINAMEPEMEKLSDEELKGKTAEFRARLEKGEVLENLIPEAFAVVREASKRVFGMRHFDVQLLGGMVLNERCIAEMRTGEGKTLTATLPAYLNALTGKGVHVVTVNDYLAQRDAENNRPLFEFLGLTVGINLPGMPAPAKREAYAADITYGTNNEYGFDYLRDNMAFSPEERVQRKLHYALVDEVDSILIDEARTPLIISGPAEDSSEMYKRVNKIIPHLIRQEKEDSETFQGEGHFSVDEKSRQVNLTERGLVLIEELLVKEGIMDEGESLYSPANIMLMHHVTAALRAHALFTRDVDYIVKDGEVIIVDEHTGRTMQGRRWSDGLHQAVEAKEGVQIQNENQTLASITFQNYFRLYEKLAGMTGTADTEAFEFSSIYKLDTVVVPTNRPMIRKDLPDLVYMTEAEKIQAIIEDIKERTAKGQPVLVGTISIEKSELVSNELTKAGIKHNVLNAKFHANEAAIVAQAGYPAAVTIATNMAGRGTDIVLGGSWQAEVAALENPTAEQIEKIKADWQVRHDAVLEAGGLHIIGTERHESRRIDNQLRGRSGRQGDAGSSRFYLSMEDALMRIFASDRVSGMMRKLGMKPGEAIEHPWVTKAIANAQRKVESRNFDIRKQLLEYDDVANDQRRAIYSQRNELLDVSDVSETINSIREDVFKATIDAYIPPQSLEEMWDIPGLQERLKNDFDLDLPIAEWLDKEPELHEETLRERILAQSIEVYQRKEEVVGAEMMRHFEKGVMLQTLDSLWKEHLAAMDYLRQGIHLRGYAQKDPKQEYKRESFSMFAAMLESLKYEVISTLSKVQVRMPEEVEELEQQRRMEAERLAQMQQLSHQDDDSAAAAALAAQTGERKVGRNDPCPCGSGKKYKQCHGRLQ
SMILES,Percent Effect [1],Percent Effect [2],Percent Effect [3],Percent Effect [4],Percent Effect [5],Percent Effect [6],Percent Effect [7],Percent Effect [8],Percent Effect [9],Percent Effect [10]
Cc1cc(N2CCC(Cc3ccccc3)CC2)nc(-c2ccncc2)n1,-1.61%,-15.6%,11%,14.4%,-6.76%,-5.44%,-2.83%,18.6%,7.06%,4.27%
CC(C)c1nc(C2CCCN(Cc3nnc(C4CC4)o3)C2)no1 (stereo not given),3.18%,-2.67%,5.21%,0%,4.88%,0.933%,4.85%,-1.58%,-2.56%,-1.26%
Cc1cc(C)n(CC2CCCN2CCCS(N)(=O)=O)n1 (stereo not given),-1.45%,10.3%,-5.77%,7.61%,4.1%,18.3%,20.4%,3.35%,18.1%,-2.57%
Cc1ccc(C(=O)N2Cc3c(CN4CCCCC4)nn(C)c3C2)cc1C,-5.88%,-1.3%,-4.75%,-3.02%,-4.86%,17.9%,-26.6%,-11.1%,-12.8%,-3.91%
Cc1nsc(NC(=O)N2CCN(Cc3ccc(F)cc3)C(=O)C2)n1,-3.7%,-10.8%,-0.0827%,-0.291%,3.85%,4.45%,5.1%,2.66%,2.44%,3.97%
Cc1ncc2c(n1)CN(CCCc1nc3ccccc3o1)CC2,-8.07%,10.7%,3.45%,0%,-3.1%,8.91%,-14.7%,22.6%,28.2%,-7.47%
O=C(NCCOc1ccc2c(c1)CCC2)N1CCS(=O)(=O)CC1,-6.68%,2.56%,-7.49%,-1.78%,-0.82%,1.28%,23.2%,-1.44%,-1.21%,-2.29%
Cc1ccc([C@@H]2CN(C(=O)c3ccc[nH]3)C[C@H]2NC(=O)C2CC2)cc1,-2.9%,5.41%,1.4%,-4.56%,-3.85%,17.3%,30.6%,2.66%,7.32%,-6.72%
COc1ncc(C2(O)CCN(Cc3cccs3)CC2)c(OC)n1,-5.49%,22.7%,-1.28%,2.76%,-3.54%,11.2%,4.21%,8.47%,20%,-25.5%
CCc1ccc(S(=O)(=O)N2CCC3(CC(C(=O)NC)=NO3)C2)cc1 (stereo not given),-3.25%,1.3%,3.29%,5.36%,-4.05%,4.68%,-7.8%,1.58%,5.13%,0.139%
O=C(Nc1nccs1)NC1CCN(Cc2ccccc2)C1 (stereo not given),0.43%,15.4%,-11.5%,7.04%,4.51%,9.13%,-11.6%,6.22%,22.9%,1.47%
COc1ccc(C(=O)N2C[C@@H](CN3CCOCC3)[C@@H](CO)C2)c(C)c1,-3.12%,0%,14.3%,7.47%,6.64%,1.71%,-27.6%,1.6%,9.76%,-1.95%
O=C1NC2(CCN(Cc3cccnc3)CC2)CC1c1ccncc1 (stereo not given),-3.31%,6.49%,-5.51%,-7.69%,-0.405%,19%,-18.7%,1.58%,10.3%,4.74%
Cc1nc(-c2ccccc2F)sc1C(=O)N1CCN(C)CC1,-7.34%,2.7%,4.45%,-0.679%,-3.85%,18.5%,4.62%,3.72%,12.2%,-3.18%
COc1cccc(C(=O)NCCCN2CCc3ccccc3C2)c1OC,-0.301%,-5.33%,7.23%,-2.81%,1.77%,-5.34%,10.1%,2.63%,0%,-4.32%
c1ccc(-c2nc(CN3CCOC(Cn4cccn4)C3)no2)cc1 (stereo not given),-2.84%,2.67%,-2.67%,-3.01%,4.43%,7.38%,4.88%,5.79%,12.8%,-6.08%
CC(C)NC(=O)N1CCN(Cc2ccccn2)CC2(CC(=O)N(C)C2)C1 (stereo not given),-6.73%,11.7%,1.64%,-0.563%,-2.28%,2.49%,13.5%,0%,0%,-7.79%
Cc1nc(CN2CCCC(CCc3c(F)cccc3F)C2)c[nH]1 (stereo not given),-4.35%,-13.5%,23.7%,9.6%,-6.64%,1.37%,18.7%,5.85%,7.32%,96.9%
CCNc1nc2c(s1)C(=O)CN(C(=O)NCCc1ccccc1)C2,-3.42%,5.33%,-0.604%,-6.43%,3.99%,-1.95%,9.15%,1.58%,2.56%,2.08%
CCn1cc(C(=O)N2CCCC(c3[nH]ncc3S(C)(=O)=O)C2)cn1 (stereo not given),-2.25%,12%,-0.292%,0.395%,-0.443%,13.1%,-2.06%,4.23%,20%,-20.4%
Cc1cc(NCc2cc3n(n2)CCCN(S(C)(=O)=O)C3)ncn1,-8.82%,2.7%,4.07%,3.59%,5.94%,4.97%,0.911%,3.72%,12.2%,0.638%
O=C(NCCCn1ccnc1)N1CCN(c2cccs2)CC1,-5.79%,-10.4%,7.23%,2.42%,-9.22%,12.8%,-11.9%,28.4%,11.8%,0.725%
CCN1C(=O)CCCC12CCCN(C(=O)c1cnccn1)C2 (stereo not given),-2.55%,3.9%,1.16%,-0.75%,-2.28%,2.49%,14.1%,2.9%,7.5%,-6.78%
CC(C)c1ncncc1C(=O)NCCN1CCCS1(=O)=O,-3.82%,5.13%,-1.57%,7.98%,3.69%,3.5%,1.77%,1.44%,10.8%,1.18%
O=C(Cc1c[nH]c2ccccc12)N1CCC(Nc2cccnn2)CC1,-6.75%,15.6%,5.29%,-4.1%,3.07%,5.96%,5.15%,7.84%,16.5%,-5.46%
Cc1cnn(CC2CCCN2C(=O)c2ccc3nnc(C)n3c2)c1 (stereo not given),-1.55%,-5.13%,-9.94%,1.03%,2.87%,4.01%,8.47%,-2.39%,-3.61%,-5.71%
CO[C@@H]1CC[C@@H](N(C)C(=O)COc2ccc(F)cc2)[C@H]1O,-0.0302%,9.33%,5.58%,-6.31%,5.31%,10.8%,9.43%,1.06%,7.5%,-24%
c1csc(CN2CCOCC3(CCN(C4CCOCC4)C3)C2)n1 (stereo not given),-5.6%,6.49%,-3.43%,-4.77%,-5.67%,16.9%,-1.84%,2.63%,-2.56%,-0.251%
